These results are taken from PubChem BioAssay (EPA / NIEHS).

The AC50 is the concentration at which the activity in the assay is half-maximal.

Settings in all cases: mRNA level, 48 h; actives raise or lower the signal
Read-out in test [1]: ATP-citrate lyase (ACLY), ACLY (gene 47)
The experiment in a line: LTEA_HepaRG_ACLY: Life Technologies and Expression Analysis (LTEA) Assay for ATP-citrate lyase (ACLY) using HepaRG (AID 2283466). A digest of the protocol: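 HepaRG, 48 h exposure, 8-pt half-log dilutions (top 100 uM), 0.5% DMSO. Readout: ACLY mRNA, TaqMan qRT-PCR, housekeeping-normalized (ACTB/GAPDH/POLR2A). Bidirectional curve fit vs DMSO.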

Read-out in test [2]: Alkaline Phosphatase, Placental (ALPP) gene, ALPP (gene 250)
The experiment in a line: LTEA_HepaRG_ALPP: Life Technologies and Expression Analysis (LTEA) Assay for Alkaline Phosphatase, Placental (ALPP) gene using HepaRG (AID 2283468).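 As to AC50: differentiated human HepaRG liver cells in serum-free induction medium.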 A digest of the protocol:
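Using human liver HepaRG cells, chemicals are tested in duplicate over 48 h at half-log concentrations topping at 100 uM; phenobarbital 1 mM serves as induction control. ALPP mRNA change by qRT-PCR, bidirectional fit against vehicle.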

Read-out in test [3]: Bcl-2 (BAD) gene, BAD (gene 572)
The experiment in a line: LTEA_HepaRG_BAD: Life Technologies and Expression Analysis (LTEA) Assay for Bcl-2 (BAD) gene using HepaRG (AID 2283469). A digest of the protocol: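 BAD transcript change, measured by qRT-PCR against three housekeeping genes and fitted in both directions relative to 0.5% DMSO, after 48 h chemical treatment of human HepaRG liver cells at concentrations up to 100 uM.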

Read-out in test [4]: Bcl-2 (BAX) gene, BAX (gene 581)
The experiment in a line: LTEA_HepaRG_BAX: Life Technologies and Expression Analysis (LTEA) Assay for Bcl-2 (BAX) gene using HepaRG (AID 2283470). A digest of the protocol: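 HepaRG (human liver), 48 h exposure, duplicate wells. 8-pt curve, half-log from 100 uM, 0.5% DMSO. BAX transcript by TaqMan qRT-PCR; ACTB/GAPDH/POLR2A normalization; gain or loss vs DMSO baseline.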

Read-out in test [5]: Alpha-fetoprotein (AFP) gene, AFP (gene 174)
The experiment in a line: LTEA_HepaRG_AFP: Life Technologies and Expression Analysis (LTEA) Assay for Alpha-fetoprotein (AFP) gene using HepaRG (AID 2283472). A digest of the protocol: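 HepaRG, single lot; 48 h post-plating -> serum-free induction medium; cpd 8-pt, 100 uM top, half-log, 0.5% DMSO, duplicate, 48 h. RNA -> qRT-PCR AFP, norm ACTB/GAPDH/POLR2A. Bidirectional fit vs DMSO.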

Read-out in a further test: BCL2L11 (gene 10018)
Briefly: LTEA_HepaRG_BCL2L11: Life Technologies and Expression Analysis (LTEA) Assay for Bcl-2 (BCL2L11) gene using HepaRG (AID 2283473). A digest of the protocol: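 Human hepatic HepaRG cultures are treated 48 h with test chemicals (maximum 100 uM, 0.5% DMSO vehicle). Expression of BCL2L11 is measured by qRT-PCR against ACTB, GAPDH and POLR2A, with activity in either direction scored relative to vehicle.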

Read-out in test [6]: Apolipoprotein A-V (APOA5) gene, APOA5 (gene 116519)
The experiment in a line: LTEA_HepaRG_APOA5: Life Technologies and Expression Analysis (LTEA) Assay for Apolipoprotein A-V (APOA5) gene using HepaRG (AID 2283474). A digest of the protocol:
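Concentration-response of APOA5 expression in HepaRG: eight half-log doses to 100 uM, 48 h, qRT-PCR normalized to ACTB/GAPDH/POLR2A, bidirectional fitting with 0.5% DMSO as baseline.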

Read-out in test [7]: Apoptosis regulator Bcl-2 (Homo sapiens) (UniProt P10415)
Briefly: LTEA_HepaRG_BCL2: Life Technologies and Expression Analysis (LTEA) Assay for Bcl-2 gene using HepaRG (AID 2283475). A digest of the protocol: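 HepaRG, plated 48 h then switched to serum-free induction medium; dosed 48 h, 8 conc. (max 100 uM, half-log steps), duplicate, 0.5% DMSO. Lysis in RLT, RNA isolated, TaqMan qRT-PCR for BCL2; ACTB/GAPDH/POLR2A normalisation; bidirectional fit vs DMSO.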

Read-out in test [8]: Bcl-2 (BID) gene, BID (gene 637)
Briefly: LTEA_HepaRG_BID: Life Technologies and Expression Analysis (LTEA) Assay for Bcl-2 (BID) gene using HepaRG (AID 2283476). A digest of the protocol:
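Transcript levels of BID, measured by qRT-PCR and normalized to three housekeeping genes, were fitted bidirectionally against DMSO controls. Cells were HepaRG, dosed 48 h at up to 100 uM.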

Read-out in another test: Caspase-3 (Homo sapiens) (UniProt P42574)
Briefly: LTEA_HepaRG_CASP3: Life Technologies and Expression Analysis (LTEA) Assay for cysteine-aspartic acid protease (CASP3) using HepaRG (AID 2283477). A digest of the protocol: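 Transcript-level assay: CASP3 mRNA in human HepaRG after 48 h treatment, eight half-log concentrations from 100 uM in 0.5% DMSO, quantified by qRT-PCR.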

Read-out in test [9]: Cytochrome P450 (CYP24A1), CYP24A1 (gene 1591)
The experiment in a line: LTEA_HepaRG_CYP24A1: Life Technologies and Expression Analysis (LTEA) Assay for Cytochrome P450 (CYP24A1) using HepaRG (AID 2283478). A digest of the protocol: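 Gene expression of CYP24A1 by TaqMan qRT-PCR in HepaRG after 48 h treatment, highest concentration 100 uM; activity fitted in both directions relative to DMSO vehicle.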

Read-out in test [10]: Cytochrome P450 (CYP1A2), CYP1A2 (gene 1544)
The experiment in a line: LTEA_HepaRG_CYP1A2: Life Technologies and Expression Analysis (LTEA) Assay for Cytochrome P450 (CYP1A2) using HepaRG (AID 2283479). A digest of the protocol: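 In duplicate wells, HepaRG cultures maintained in 0.5% DMSO were treated 48 h across an 8-point, half-log series topping at 100 uM; phenobarbital (1 mM) served as induction control. Expression was read by qRT-PCR.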

Read-out in test [11]: cysteine-aspartic acid protease (CASP8), CASP8 (gene 841)
Briefly: LTEA_HepaRG_CASP8: Life Technologies and Expression Analysis (LTEA) Assay for cysteine-aspartic acid protease (CASP8) using HepaRG (AID 2283480). A digest of the protocol:
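HepaRG, 48 h exposure, duplicate wells; 8 conc, half-log from 100 uM, 0.5% DMSO. Serum-free induction medium. CASP8 mRNA by TaqMan qRT-PCR, norm. ACTB/GAPDH/POLR2A; gain/loss fitted vs DMSO.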

Read-out in test [12]: Cytochrome P450 2C19 (Homo sapiens) (UniProt P33261)
The experiment in a line: LTEA_HepaRG_CYP2C19: Life Technologies and Expression Analysis (LTEA) Assay for CYP2C19 using HepaRG (AID 2283482). A digest of the protocol: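 Endpoint: CYP2C19 mRNA change, bidirectional fit vs 0.5% DMSO. Cells: HepaRG, 48 h exposure, eight-point series topping at 100 uM. Quantitation: qRT-PCR normalized to ACTB, GAPDH, POLR2A.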

Read-out in the next test: CYP2C8 (gene 1558)
The experiment in a line: LTEA_HepaRG_CYP2C8: Life Technologies and Expression Analysis (LTEA) Assay for CYP2C8 using HepaRG (AID 2283483). A digest of the protocol:
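CYP2C8 mRNA induction or loss, by qRT-PCR normalized to ACTB/GAPDH/POLR2A, is read in HepaRG cells after 48 h treatment. Concentrations run from 100 uM down in half-log dilutions, with 0.5% DMSO as vehicle and baseline.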

Read-out in a further test: CYP2C9 (gene 1559)
The experiment in a line: LTEA_HepaRG_CYP2C9: Life Technologies and Expression Analysis (LTEA) Assay for CYP2C9 using HepaRG (AID 2283484). A digest of the protocol:
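Cells plated 48 h, switched to serum-free induction medium, then treated in duplicate for 48 h at eight concentrations (max 100 uM, 0.5% DMSO). RNA then analysed by qRT-PCR for CYP2C9; curves fitted in both directions relative to DMSO.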

Read-out in test [13]: Cytochrome P450 (CYP2B6), CYP2B6 (gene 1555)
The experiment in a line: LTEA_HepaRG_CYP2B6: Life Technologies and Expression Analysis (LTEA) Assay for Cytochrome P450 (CYP2B6) using HepaRG (AID 2283481). A digest of the protocol:
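Human HepaRG, 48 h dosing, 0.5% DMSO vehicle, top dose 100 uM. CYP2B6 transcript by qRT-PCR, housekeeping-normalized, bidirectional curve fit.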

Read-out in another test: CYP2E1 (gene 1571)
Briefly: LTEA_HepaRG_CYP2E1: Life Technologies and Expression Analysis (LTEA) Assay for CYP2E1 using HepaRG (AID 2283485). A digest of the protocol:
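Human liver line HepaRG, plated 48 h, then serum-free induction medium + chemical x 48 h; 8-pt CRC from 100 uM, half-log, 0.5% DMSO, n=2. Readout: CYP2E1 mRNA qRT-PCR vs ACTB/GAPDH/POLR2A; bidirectional fit vs DMSO.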

Calls of active or inactive are those of the source. The calls were made as follows: active = hit-call score of the fitted dose curve at least 0.9, where 1 is the maximum; inactive = score below 0.9.

Chain of Cytochrome P450 2C19 (Homo sapiens) (P33261 whole entry, looked up): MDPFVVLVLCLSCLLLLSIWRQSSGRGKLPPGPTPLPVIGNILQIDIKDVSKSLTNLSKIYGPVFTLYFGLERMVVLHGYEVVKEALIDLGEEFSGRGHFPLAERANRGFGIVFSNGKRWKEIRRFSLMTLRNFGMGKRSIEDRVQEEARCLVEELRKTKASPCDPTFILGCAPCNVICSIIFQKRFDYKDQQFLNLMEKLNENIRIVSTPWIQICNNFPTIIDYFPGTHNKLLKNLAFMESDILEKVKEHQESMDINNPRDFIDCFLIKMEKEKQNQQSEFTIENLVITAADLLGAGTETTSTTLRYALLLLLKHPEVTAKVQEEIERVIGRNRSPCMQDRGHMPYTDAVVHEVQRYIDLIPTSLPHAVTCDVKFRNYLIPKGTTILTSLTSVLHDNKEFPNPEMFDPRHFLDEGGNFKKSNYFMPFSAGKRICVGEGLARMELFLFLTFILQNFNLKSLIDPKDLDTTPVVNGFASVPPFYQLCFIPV
Chain of Caspase-3 (Homo sapiens) (P42574 whole entry, looked up): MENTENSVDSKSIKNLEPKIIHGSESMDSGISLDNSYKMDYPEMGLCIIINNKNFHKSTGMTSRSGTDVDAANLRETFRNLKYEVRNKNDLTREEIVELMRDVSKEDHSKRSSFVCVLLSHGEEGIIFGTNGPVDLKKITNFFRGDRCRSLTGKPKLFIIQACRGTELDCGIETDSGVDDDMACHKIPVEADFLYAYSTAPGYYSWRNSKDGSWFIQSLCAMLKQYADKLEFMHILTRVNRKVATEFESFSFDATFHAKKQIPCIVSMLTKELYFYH
Chain of Apoptosis regulator Bcl-2 (Homo sapiens) (P10415 whole entry, looked up): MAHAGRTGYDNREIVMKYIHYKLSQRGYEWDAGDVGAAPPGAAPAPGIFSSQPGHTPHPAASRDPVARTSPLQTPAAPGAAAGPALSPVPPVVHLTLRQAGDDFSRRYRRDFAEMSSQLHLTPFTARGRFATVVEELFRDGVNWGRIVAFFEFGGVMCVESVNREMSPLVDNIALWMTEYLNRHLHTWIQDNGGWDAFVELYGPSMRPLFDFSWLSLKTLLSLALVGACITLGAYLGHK

For the compound `CCOc1ccc2[nH]cc(C(=O)NCc3ccccc3)c(=O)c2n1`, the outcome (in test [1]; in test [2]; in [3]; in test [4]; with BCL2L11 (gene 10018); in test [6]) was inactive. Besides, the outcome (in test [8]; with Caspase-3 (Homo sapiens); in [9]; in test [11]; in [12]; in the test with CYP2C8 (gene 1558)) was inactive. Also, the compound was called inactive with CYP2C9 (gene 1559). Moreover, the AC50 in test [5] is 81.3 µM (active); in test [7] it was 0.662 µM (active); in test [10] it was 32 µM (active).
Regarding `C=CCc1cc(S(=O)(=O)c2ccc(O)c(CC=C)c2)ccc1O`, the compound was classed as inactive (in test [1]; in [3]; in [4]; in the test with BCL2L11 (gene 10018); in test [7]; in test [8]). In addition, the result (with Caspase-3 (Homo sapiens); in test [9]; in test [11]) was inactive. Further, the AC50 was 50 µM (active) in test [2]; 79.1 µM (active) in test [5]; 89 µM (active) in test [6]; 8.77 µM (active) in test [10]; 95.4 µM (active) in test [12]; 97.2 µM (active) with CYP2C8 (gene 1558). In addition, in the test with CYP2C9 (gene 1559), the AC50 was 93 µM (active).
As to `C[C@]12C=CC(=O)C=C1CC[C@H]1[C@@H]3C[C@@H](O)[C@](O)(C(=O)CO)[C@@]3(C)C[C@H](O)[C@@]12F`, the compound was classed as inactive (in test [1]; in [2]; in test [3]; in [4]; in test [5]; with BCL2L11 (gene 10018)). Also, the compound was called inactive (in [6]; in [7]; in test [8]; with Caspase-3 (Homo sapiens); in [9]; in test [11]). The compound was called inactive (in test [13]; with CYP2C8 (gene 1558); in the test with CYP2C9 (gene 1559); with CYP2E1 (gene 1571)). In test [10], the AC50 was 50 µM (active).
In the case of `OC[C@H]1O[C@@H]2O[C@H]3[C@H](O)[C@@H](O)[C@@H](O[C@H]4[C@H](O)[C@@H](O)[C@@H](O[C@H]5[C@H](O)[C@@H](O)[C@@H](O[C@H]6[C@H](O)[C@@H](O)[C@@H](O[C@H]7[C@H](O)[C@@H](O)[C@@H](O[C@H]1[C@H](O)[C@H]2O)O[C@@H]7CO)O[C@@H]6CO)O[C@@H]5CO)O[C@@H]4CO)O[C@@H]3CO`, the call (in test [1]; in [2]; in test [3]; in test [4]; in test [5]; with BCL2L11 (gene 10018)) was inactive. The compound was called inactive (in test [6]; in [7]; in test [8]; with Caspase-3 (Homo sapiens); in test [9]; in test [10]). Also, the result (in test [11]; in [12]; with CYP2C8 (gene 1558); in the test with CYP2C9 (gene 1559); with CYP2E1 (gene 1571)) was inactive.
